Data: the antibiotic and cytotoxicity screens of Wong et al. (2023)
Screen size: about 39,000 compounds; about 3,300 (8.5%) were called active. This excerpt belongs to a sample that is enriched for actives.

Test system: HepG2
Test: cytotoxicity call (relative viability < 0.9)
Conditions: 10 µM

SMILES	cytotoxicity call
NNC(=O)CN1CCCc2ccccc21	inactive
C[C@@H]1CN([C@H](C)CO)C(=O)c2cc(NC(=O)Cc3ccccc3)ccc2O[C@@H](C)CCCCO[C@@H]1CN(C)C(=O)CCC(F)(F)F	inactive
C[C@@H]1CCCCO[C@H](CN(C)CC2CCCCC2)[C@@H](C)CN([C@H](C)CO)C(=O)c2cc(NC(=O)Cc3ccccc3)ccc2O1	inactive
CN(Cn1[nH]c(=O)ccc1=O)c1ccccc1	inactive
Cc1ccc(S(=O)(=O)N(C)C[C@@H]2OCCCC[C@@H](C)Oc3ccc(NC(=O)Nc4c(C)noc4C)cc3C(=O)N([C@@H](C)CO)C[C@@H]2C)cc1	inactive
Cc1ccc(S(=O)(=O)N(C)C[C@H]2Oc3ccc(NC(=O)CCN4CCOCC4)cc3CC(=O)N([C@H](C)CO)C[C@@H]2C)cc1	inactive
COC1=CC(C)C2CC3OC(=O)CC4C(C)=C(OC)C(=O)C(C2(C)C1=O)C34C (stereo unspecified)	inactive
C[C@H](CO)N1C[C@H](C)[C@H](CN(C)Cc2ccc(-c3ccccc3)cc2)Oc2c(NS(=O)(=O)c3ccccc3)cccc2C1=O	inactive
C#CCN(C)CCCOc1ccc(Cl)cc1Cl.Cl	inactive
COc1ccc(NC(=O)N(C)C[C@@H]2Oc3ccc(NC(=O)CCCCCC(=O)Nc4ccccc4N)cc3CC(=O)N([C@@H](C)CO)C[C@H]2C)cc1	inactive
CCOC(=O)CCCCCC(=O)Nc1ccc2c(c1)C(=O)N([C@H](C)CO)C[C@@H](C)[C@@H](CN(C)S(=O)(=O)c1ccc(Cl)cc1)OCCCC[C@H](C)O2	inactive
C[C@@H]1CN([C@@H](C)CO)C(=O)c2cc(NC(=O)Nc3ccccc3)ccc2O[C@@H](C)CCCCO[C@H]1CN(C)C(=O)OC(C)(C)C	inactive
CSc1cccc(NC(=O)/C=C/c2ccc(C(C)C)cc2)c1	inactive
C[C@@H]1CN([C@@H](C)CO)C(=O)Cc2cc(NC(=O)Cn3cnnn3)ccc2O[C@@H]1CN(C)C(=O)Nc1ccc(F)cc1	inactive
COc1ccc2c3c([nH]c2c1)[C@H](CO)N(C[C@]13CCN(CC1)C(=O)CN(C)C)S(=O)(=O)C	inactive
COc1ccccc1C#Cc1ccc2c(c1)O[C@@H](CN(C)Cc1cccnc1)[C@@H](C)CN([C@H](C)CO)S2(=O)=O	inactive
Cc1noc(C)c1NC(=O)Nc1ccc2c(c1)C(=O)N([C@@H](C)CO)C[C@@H](C)[C@H](CN(C)Cc1ccc(Cl)c(Cl)c1)OCCCC[C@@H](C)O2	active
C[C@@H]1CN([C@H](C)CO)C(=O)c2cc(NC(=O)Nc3cccc4ccccc34)ccc2O[C@H]1CN(C)Cc1ccc(C(F)(F)F)cc1	inactive
COc1ccc(CN(C)C[C@@H]2Oc3c(NS(=O)(=O)c4cn(C)cn4)cccc3C(=O)N([C@H](C)CO)C[C@@H]2C)cc1	inactive

SMILES	cytotoxicity call
C[C@@H]1CN([C@H](C)CO)C(=O)c2cc(NC(=O)c3ccncc3)ccc2O[C@@H](C)CCCCO[C@H]1CN(C)S(=O)(=O)c1ccc(Cl)cc1	active
Cc1noc(C)c1S(=O)(=O)Nc1cccc2c1O[C@@H](CN(C)S(=O)(=O)c1cn(C)cn1)[C@@H](C)CN([C@H](C)CO)C2=O	inactive
NCc1nnnn1-c1ccc(F)cc1	inactive
C=CC[C@@H](CC(=O)N[C@@H](CO)Cc1ccccc1)C(=O)NC[C@@H](OC(=O)[C@@H](CC=C)Cc1ccc(F)cc1)c1ccccc1	inactive
C[C@H]1CCCCO[C@H](CN(C)C(=O)Nc2ccc3c(c2)OCO3)[C@@H](C)CN([C@@H](C)CO)C(=O)c2cc(NS(=O)(=O)c3ccc(Cl)cc3)ccc2O1	active
O=C/C=C/c1ccccc1Cl	inactive
CC(C)NC(=O)N(C)C[C@@H]1Oc2c(NC(=O)C3CCOCC3)cccc2C(=O)N([C@@H](C)CO)C[C@@H]1C	inactive
CC(C)NC(=O)N(C)C[C@@H]1Oc2c(NC(=O)C3CCCCC3)cccc2C(=O)N([C@H](C)CO)C[C@@H]1C	inactive
CCS(=O)(=O)Nc1ccc2c(c1)C(=O)N(C)[C@@H]1CC[C@@H](CC(=O)N[C@H]3CCN(Cc4ccccc4)C3)O[C@@H]1CO2	inactive
Nc1ncnc(NC[C@H]2CCCO2)c1[N+](=O)[O-]	inactive
CC(C)(C)OC(=O)NCCOCCOCCOc1ccc(N(C(=O)CCl)[C@@H](C(=O)NCCc2ccccc2)c2cccs2)cc1Cl	active
C[C@@H]1CCCCO[C@@H](CN(C)C(=O)c2ccncc2)[C@H](C)CN([C@H](C)CO)C(=O)c2cc(NS(=O)(=O)c3ccc(Cl)cc3)ccc2O1	inactive
Cc1ccc(S(=O)(=O)Nc2ccc3c(c2)CC(=O)N([C@@H](C)CO)C[C@@H](C)[C@H](CN(C)Cc2ccc(Cl)c(Cl)c2)O3)cc1	inactive
CC(=O)On1cc(F)c(=O)[nH]c1=O	active
COc1ccc(S(=O)(=O)N[C@@H]2CC[C@@H](CC(=O)N3CCN(c4ccccc4)CC3)O[C@@H]2CO)cc1	inactive
C[C@@H]1CCCCO[C@@H](CN(C)Cc2ccc3c(c2)OCO3)[C@@H](C)CN([C@@H](C)CO)C(=O)c2cc(NC(=O)C3CCCCC3)ccc2O1	inactive
Cc1ccc(S(=O)(=O)Nc2ccc3c(c2)C(=O)N([C@@H](C)CO)C[C@H](C)[C@@H](CN(C)Cc2ccc(C(F)(F)F)cc2)O3)cc1	inactive
Cc1noc(C)c1NC(=O)Nc1cccc2c1O[C@@H](CN(C)Cc1ccc(C(=O)Nc3ccccc3N)cc1)[C@H](C)CN([C@@H](C)CO)C2=O	inactive
Cc1noc(C)c1NC(=O)Nc1ccc2c(c1)CC(=O)N([C@H](C)CO)C[C@@H](C)[C@@H](CN(C)S(C)(=O)=O)O2	inactive

SMILES	cytotoxicity call
C[C@@H]1CN([C@H](C)CO)C(=O)c2cc(NC(=O)Cn3cnnn3)ccc2O[C@H]1CN(C)S(=O)(=O)c1ccc(F)cc1	inactive
CCCCCCCCCCCCCCCC(=O)OC[C@H](NC(=O)C(Cl)Cl)[C@H](O)c1ccc([N+](=O)[O-])cc1	inactive
COc1ccc(CN(C)C[C@@H]2OCCCC[C@@H](C)Oc3ccc(NC(=O)Nc4ccc(F)cc4)cc3C(=O)N([C@H](C)CO)C[C@H]2C)cc1	active
CCN1CCCC(OC(=O)C(c2ccccc2)c2ccccc2)C1.Cl (stereo unspecified)	inactive
O=C1c2ccccc2[C@](Cc2ccccc2I)(C(=O)NCCN2CCOCC2)[C@H](c2ccc(CO)cc2)N1C1CCCCC1	active
Nc1ncnc2c([C@@H]3N[C@H](CO)[C@@H](O)[C@H]3O)c[nH]c12	inactive
C[C@@](N)(C(=O)O)c1ccc(-c2nn[nH]n2)cc1	inactive
C[C@@H]1CCCCO[C@H](CN(C)Cc2ccc(Cl)c(Cl)c2)[C@H](C)CN([C@@H](C)CO)C(=O)c2cc(NC(=O)Cc3ccccc3)ccc2O1	inactive
Cc1n[nH]c(=O)[nH]c1=O	inactive
C[C@@H]1CN([C@H](C)CO)C(=O)c2cc(NS(=O)(=O)c3ccc(F)cc3)ccc2O[C@@H]1CN(C)Cc1ccc(Cl)c(Cl)c1	inactive
C[C@H](CO)N1C[C@H](C)[C@@H](CN(C)C(=O)Nc2ccc(C(F)(F)F)cc2)Oc2ccc(NC(=O)Nc3ccc(F)cc3)cc2C1=O	active
Cc1noc(C)c1NC(=O)Nc1cccc2c1O[C@@H](CN(C)S(=O)(=O)c1ccccc1)[C@H](C)CN([C@H](C)CO)C2=O	inactive
CCCNC(=O)N(C)C[C@@H]1Oc2ncc(-c3ccc(C(=O)N(C)C)cc3)cc2C(=O)N([C@H](C)CO)C[C@H]1C	inactive
C[C@@H]1CN([C@H](C)CO)S(=O)(=O)c2ccc(C#Cc3ccncc3)cc2O[C@@H]1CN(C)S(=O)(=O)c1ccccc1	active
C[C@@H]1CCCCO[C@H](CN(C)Cc2ccncc2)[C@@H](C)CN([C@@H](C)CO)C(=O)c2cc(NC(=O)Nc3ccc4c(c3)OCO4)ccc2O1	inactive
Cc1cc(C(=O)Nc2cccc3c2O[C@H](CN(C)Cc2ccncc2)[C@@H](C)CN([C@H](C)CO)C3=O)n(C)n1	inactive
C[C@@H]1CCCCO[C@@H](CN(C)C(=O)c2ccncc2)[C@@H](C)CN([C@H](C)CO)C(=O)c2cc(NC(=O)C3CCCCC3)ccc2O1	inactive
COC(=O)C1=C(C)NC(C)=C(C(=O)OCCCN2CCC(c3ccccc3)(c3ccccc3)CC2)[C@@H]1c1cccc([N+](=O)[O-])c1	active
O=C(C[C@H]1CC[C@@H]2[C@H](COC[C@@H](O)CN2Cc2cc(F)ccc2F)O1)N[C@@H]1CCN(Cc2ccccc2)C1	active
